The structures appear in SMILES notation. Among all 39,000 compounds or so, about 3,300 (8.5%) were called active. This excerpt belongs to a sample that is enriched for actives.

We go through 45 compounds from the antibiotic and cytotoxicity screens of Wong et al. (2023).

In the experiment the test system is HepG2. Description: cytotoxicity call (relative viability < 0.9). The conditions noted are these: 10 µM.
In the case of `O=C1CCNCCN1`, the cytotoxicity call is “inactive”. Next, `Cc1noc(C)c1NC(=O)Nc1ccc2c(c1)C(=O)N([C@H](C)CO)C[C@H](C)[C@H](CN(C)Cc1ccc(-c3ccccc3)cc1)O2`: “inactive”. As for `C[C@@H]1CN([C@@H](C)CO)C(=O)CCCn2cc(nn2)CO[C@H]1CN(C)S(=O)(=O)c1ccc(Cl)cc1`, the cytotoxicity call was “inactive”. With `COc1ccc(S(=O)(=O)N(C)C[C@@H]2Oc3ccc(NC(=O)NC(C)C)cc3CC(=O)N([C@@H](C)CO)C[C@@H]2C)cc1`, the cytotoxicity call was “inactive”. Then `NC1=NCCN1CC(=O)O`, with “active”; and `CN(C)c1ccc(O)c2c1C[C@@H]1C[C@@H]3[C@@H](N(C)C)C(=O)C(C(N)=O)=C(O)[C@]3(O)C(=O)[C@H]1C2=O`, with “inactive”; and `C[C@@H]1CN([C@H](C)CO)C(=O)Cc2cc(NC(=O)Nc3ccc4c(c3)OCO4)ccc2O[C@@H]1CN(C)Cc1ccc(-c2ccccc2)cc1`, with “active”. For `O=C(CCCCCCC(=O)Nc1ccc([C@H]2C[C@H](c3ccccc3)O[C@H](c3cccc(Oc4ccccc4)c3)O2)cc1)NO`, the cytotoxicity call is “inactive”. Next, `COc1ccc(NC(=O)N2CCCCN3[C@H](CN(C)C(C)=O)[C@H](c4ccc(C#Cc5ccccc5)cc4)[C@@H]3C2)cc1`: “active”; `CC(C)NC(=O)N(C)C[C@@H]1OCCCC[C@H](C)Oc2ccc(NS(C)(=O)=O)cc2C(=O)N([C@H](C)CO)C[C@@H]1C`: “inactive”. Then `C[C@@H]1CCCCO[C@@H](CN(C)C(=O)Nc2cccc3ccccc23)[C@@H](C)CN([C@H](C)CO)C(=O)c2cc(NS(=O)(=O)c3ccc(Cl)cc3)ccc2O1`, with “inactive”; and `C[C@H](CO)N1C[C@H](C)[C@H](CN(C)S(C)(=O)=O)Oc2ncc(Br)cc2C1=O`, with “inactive”; and `C[C@@H]1CN([C@H](C)CO)C(=O)c2cc(NS(=O)(=O)c3ccc(Cl)cc3)ccc2O[C@@H]1CN(C)Cc1ccc(Oc2ccccc2)cc1`, with “active”.

In the case of `Cc1noc(C)c1NC(=O)Nc1ccc2c(c1)CC(=O)N([C@H](C)CO)C[C@@H](C)[C@@H](CN(C)C(=O)NC(C)C)O2`, the cytotoxicity call is “inactive”. Next, `C[C@H]1CN([C@@H](C)CO)C(=O)c2c(c3ccccc3n2C)-c2ccccc2CO[C@@H]1CN(C)Cc1cccc(O)c1`: “inactive”; `C[C@H](CO)N1C[C@H](C)[C@H](CN(C)Cc2ccc(Cl)c(Cl)c2)OCc2ccccc2-c2c(n(C)c3ccccc23)C1=O`: “active”. `C[C@@H]1CN([C@@H](C)CO)C(=O)c2cccc(NC(=O)Nc3ccccc3)c2O[C@H]1CN(C)S(C)(=O)=O`: the cytotoxicity call is “inactive”. For the compound `CCN1[C@H](C(=O)NCCc2cn(C)cn2)[C@@H](CO)[C@@H]2Cn3c(ccc(-c4ccncc4)c3=O)[C@@H]21`, the cytotoxicity call was “inactive”. Next, `C[C@@H]1CCCCO[C@H](CN(C)C(=O)Nc2cccc3ccccc23)[C@@H](C)CN([C@H](C)CO)C(=O)c2cc(NS(=O)(=O)c3cccs3)ccc2O1`: “inactive”; `COC(=O)c1c(C)cc(OC)cc1O`: “inactive”; `CCS(=O)(=O)Nc1ccc2c(c1)C(=O)N(C)C[C@H](OC)[C@@H](C)CN(CCC(F)(F)F)[C@@H](C)CO2`: “inactive”. Next, `CN(C)CCOC(C)(c1ccccc1)c1ccccn1.O=C(O)CCC(=O)O` (stereo not given): “inactive”; `C[C@H]1CN([C@@H](C)CO)C(=O)CCCn2nncc2CO[C@H]1CN(C)S(=O)(=O)c1ccc(-n2cccn2)cc1`: “inactive”. Then `CO[C@H]1CN(C)C(=O)c2ccc(NS(=O)(=O)c3cn(C)cn3)cc2OC[C@@H](C)N(Cc2cccc(F)c2)C[C@H]1C`, with “inactive”; and `C[C@H](CO)N1C[C@H](C)[C@@H](CN(C)C(=O)Nc2ccc(C(F)(F)F)cc2)Oc2ccc(NC(=O)Cc3cn(C)c4ccccc34)cc2C1=O`, with “inactive”. For `CNC[C@H]1OCCCC[C@H](C)Oc2ccc(NC(=O)c3ccncc3)cc2C(=O)N([C@H](C)CO)C[C@@H]1C`, the cytotoxicity call is “inactive”. Next, `C[C@H](CO)N1C[C@H](C)[C@@H](CN(C)C(=O)Nc2cccc3ccccc23)OCCCC[C@H](C)Oc2ccc(NC(=O)Nc3ccccc3)cc2C1=O`: “inactive”; `Cc1ccc(S(=O)(=O)N(C)C[C@H]2Oc3ccc(NC(=O)Cn4cnnn4)cc3CC(=O)N([C@H](C)CO)C[C@H]2C)cc1`: “inactive”. Next, `C[C@@H]1CCCCO[C@H](CN(C)C(=O)NC2CCCCC2)[C@H](C)CN([C@H](C)CO)C(=O)c2cc(NC(=O)Nc3ccc(F)cc3)ccc2O1`: “active”; `C[C@@H]1CCCCO[C@H](CN(C)C(=O)Nc2ccc(C(F)(F)F)cc2)[C@@H](C)CN([C@H](C)CO)C(=O)c2cc(NC(=O)Nc3ccccc3)ccc2O1`: “inactive”; `C[C@H](CO)N1C[C@H](C)[C@H](CN(C)Cc2ccc(Cl)c(Cl)c2)OCCCC[C@H](C)Oc2ccc(NC(=O)Nc3ccc(C(F)(F)F)cc3)cc2C1=O`: “active”. Then `C[C@H](CO)N1C[C@H](C)[C@@H](CN(C)Cc2ccc(Oc3ccccc3)cc2)Oc2c(NC(=O)Nc3ccc4c(c3)OCO4)cccc2C1=O`, with “inactive”; and `COCC(=O)Nc1ccc2c(c1)C(=O)N(C)C[C@H](OC)[C@@H](C)CN(Cc1ccccc1OC)[C@@H](C)CO2`, with “inactive”; and `C[C@@H]1CCCCO[C@H](CN(C)C(=O)Cc2ccccc2)[C@@H](C)CN([C@@H](C)CO)C(=O)c2cc(NC(=O)CCC(F)(F)F)ccc2O1`, with “inactive”.

With `C[C@@H](O)C#Cc1ccc2c(c1)O[C@H](CN(C)C(=O)c1ccncc1)[C@@H](C)CN([C@@H](C)CO)S2(=O)=O`, the cytotoxicity call was “inactive”. Then `C[C@@H]1CN([C@@H](C)CO)S(=O)(=O)c2ccc(C#CCN(C)C)cc2O[C@H]1CN(C)Cc1ccc2c(c1)OCO2`, with “inactive”; and `[N-]=[N+]=NCc1ccccc1C[C@]1(C(=O)NC[C@@H](O)CO)N=C(c2ccc(OCCCO)cc2)O[C@H]1c1ccccc1`, with “inactive”; and `Cc1noc(C)c1S(=O)(=O)N(C)C[C@H]1Oc2ccc(NC(=O)CCN3CCOCC3)cc2CC(=O)N([C@@H](C)CO)C[C@H]1C`, with “inactive”. With `C[C@@H]1CN([C@@H](C)CO)C(=O)c2cc(NC(=O)C3CCCCC3)ccc2O[C@H]1CN(C)Cc1ccc(-c2ccccc2)cc1`, the cytotoxicity call is “inactive”. For `C[C@@H]1CN([C@H](C)CO)C(=O)c2cc(NC(=O)Nc3ccccc3)ccc2O[C@@H](C)CCCCO[C@H]1CN(C)Cc1ccc2c(c1)OCO2`, the cytotoxicity call was “inactive”.

On to `Cc1ccc(S(=O)(=O)Nc2ccc3c(c2)CC(=O)N([C@H](C)CO)C[C@H](C)[C@H](CN(C)Cc2ccc(-c4ccccc4)cc2)O3)cc1`, for which the cytotoxicity call is “active”.

For `Cc1noc(C)c1S(=O)(=O)Nc1cccc2c1O[C@@H](CN(C)S(=O)(=O)c1ccc(F)cc1)[C@@H](C)CN([C@H](C)CO)C2=O`, the cytotoxicity call is “inactive”.

Turning to `C[C@@H]1CCCCO[C@H](CN(C)C(=O)Cc2ccccc2)[C@@H](C)CN([C@H](C)CO)C(=O)c2cc(NC(=O)Nc3ccc(F)cc3)ccc2O1`, the cytotoxicity call was “inactive”. Next, `C[C@@H]1CN([C@@H](C)CO)C(=O)c2cc(NC(=O)NC3CCCCC3)ccc2O[C@@H](C)CCCCO[C@@H]1CN(C)CC1CCCCC1`: “inactive”; `C[C@@H]1CN([C@H](C)CO)C(=O)c2cccc(NC(=O)Nc3ccc(C(F)(F)F)cc3)c2O[C@@H]1CN(C)S(C)(=O)=O`: “inactive”.
